# Reference: PubChem BioAssay AID588591 (National Center for Advancing Translational Sciences (NCATS), 2011)
# The campaign covered roughly 390,000 compounds. About 4,700 (1.2%) were called active. Roughly 4% stayed inconclusive and do not appear here. The call rests on the fitted dose curve; in most records, active means well fitted inhibition curve with a large enough effect; inconclusive means small, poorly fitted or top-dose-only effect, or another doubt; inactive means no such curve, though single readings can be large or run the other way. The list comes from a sample in which actives are over-represented; it also holds similar structures and randomly drawn compounds.
# Target: DNA polymerase eta (Homo sapiens) (UniProt Q9Y253)
# Test: qHTS for Inhibitors of Polymerase Eta
# Details: recombinant Pol eta, fluorescent DNA replication assay; series mostly up to 114 µM; activity change, negative = inhibition: at the top concentration
# Method in brief: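 Pol eta at 10 nM preincubated with compounds 15 min at room temperature; reaction started with fluorescent substrate (50 nM final) and read kinetically at 0 and 10 min.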
# On the % scale 0 is the no-effect control and ±100 the full control effect; potency means the concentration at half of the fitted maximal effect.
# DNA polymerase eta (Homo sapiens), sequence (Q9Y253 whole entry, looked up): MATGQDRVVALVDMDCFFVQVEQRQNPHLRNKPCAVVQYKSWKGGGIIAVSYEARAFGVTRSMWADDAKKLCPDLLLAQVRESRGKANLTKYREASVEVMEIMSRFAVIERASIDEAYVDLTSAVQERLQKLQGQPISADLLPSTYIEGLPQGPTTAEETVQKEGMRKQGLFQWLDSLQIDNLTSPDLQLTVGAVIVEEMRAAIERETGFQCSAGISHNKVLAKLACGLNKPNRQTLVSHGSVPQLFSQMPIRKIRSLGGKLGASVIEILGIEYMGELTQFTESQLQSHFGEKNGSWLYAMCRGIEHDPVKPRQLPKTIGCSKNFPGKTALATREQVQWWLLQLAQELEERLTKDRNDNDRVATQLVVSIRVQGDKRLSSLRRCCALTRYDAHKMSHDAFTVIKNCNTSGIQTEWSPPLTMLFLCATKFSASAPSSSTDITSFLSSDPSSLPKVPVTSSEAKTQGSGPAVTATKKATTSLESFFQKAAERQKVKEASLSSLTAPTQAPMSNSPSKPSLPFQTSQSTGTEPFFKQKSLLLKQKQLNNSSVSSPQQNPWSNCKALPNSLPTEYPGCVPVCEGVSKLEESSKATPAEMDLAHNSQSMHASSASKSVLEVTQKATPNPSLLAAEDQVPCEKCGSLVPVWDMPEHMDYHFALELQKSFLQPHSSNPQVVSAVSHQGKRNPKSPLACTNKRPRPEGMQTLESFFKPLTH
Structure (SMILES),"activity change, negative = inhibition",Potency
COc1ccc(Nc2ncc3c(n2)CCN(C(=O)OC(C)(C)C)C3)cc1,-17.4% (inactive),
CCN1CCN(C(c2ccc(C)cc2)c2c(O)cc(C)n(Cc3ccco3)c2=O)CC1 (centres undefined),-18.8% (inactive),
CC(/C=C/C1(O)C(C)CC(=O)CC1(C)C)OC1OC(CO)C(O)C(O)C1O (centres undefined),,31.6 µM (active)
CCOc1ccc(N(Cc2ccccc2)C(=O)c2nc(S(C)(=O)=O)ncc2Cl)cc1,-15.3% (inactive),
COc1cc(/C=C/C(=O)OCC(=O)NC(=O)NCc2ccccc2)ccc1OCC#N,-9.71% (inactive),
O=C(Cc1ccc(S(=O)(=O)N2CCCC2)s1)NC1CCCCCC1,,14.1 µM (active)
O=C(COC(=O)CSc1ccccc1)Nc1ccc(F)cc1F,-9.37% (inactive),
Clc1ccc(CSc2nncn3c2cc2occc23)cc1,-28.9% (inactive),
N#Cc1c(-c2cccs2)nc(SCC(=O)c2ccc(Br)cc2)[nH]c1=O,,35.5 µM (active)
O=C(COc1ccccc1F)OCc1cc(=O)n2nc(C3CCCCC3)sc2n1,-18% (inactive),
CC(C)S(=O)(=O)c1oc(-c2ccc(F)cc2)nc1S(=O)(=O)c1ccc(F)cc1,-22.2% (inactive),
C#CCOCCOCCOCCNc1nc(N2CCN(C(=O)[C@H](CCC(=O)O)n3cc(C(N)CO)nn3)CC2)nc(N2CCN(C(=O)[C@H](Cc3ccc(O)cc3)n3cc(C(N)[C@H](C)CC)nn3)CC2)n1 (some centres undefined),1.96% (inactive),
CC(C)c1ccc(NS(=O)(=O)c2ccc3[nH]cc(C(=O)NC4CCCC4)c(=O)c3c2)cc1,,31.6 µM (active)
C=CC1C(OC2OC(CO)C(O)C(O)C2O)OC=C(C(=O)OC)C1CC1CC(=O)CC(CC(=O)CCc2ccc(O)cc2)O1 (centres undefined),-1.73% (inactive),
COc1ccc(-c2cc(NCc3ccc(F)cc3)n3cnnc3n2)cc1,-10.6% (inactive),
Cc1ccc(CNC(=O)CSC2=Nc3ccccc3C3=NC(C)C(=O)N23)cc1 (centres undefined),-3.8% (inactive),
Cc1ccc(S(=O)(=O)c2c(Nc3cccc(Cl)c3)sc(C(=O)c3ccc4c(c3)OCO4)c2N)cc1,-12.3% (inactive),
CCOC(=O)Cc1csc(NC(=O)CN(C)S(=O)(=O)c2ccc3c(c2)CCC(=O)N3)n1,-11% (inactive),
O=c1cc(CSc2ncn[nH]2)[nH]c2ccc(F)cc12,-5.87% (inactive),
COc1ccc(Cl)cc1NC(=O)CN(C)Cc1ccc(OC)c(OC)c1,-27.5% (inactive),
COc1ccc(CNC(=O)CSc2n[nH]c(-c3ccc(F)cc3)n2)cc1,3.13% (inactive),
Cc1ccccc1NC(=O)CN1C(=O)N/C(=C\c2cccn2-c2cccc(C(=O)O)c2)C1=O,,3.16 µM (active)
CC1=C(C)C(=O)OC(C(C)C2CCC3C4CC=C5CC(OC6OC(COC7OC(CO)C(O)C(O)C7O)C(O)C(O)C6O)CC(O)C5(C)C4CCC23C)C1 (centres undefined),-0.743% (inactive),
CCOC(=O)C1Nc2ccc(C(F)(F)F)cc2C2C=CCC12 (centres undefined),,79.4 µM (active)
